# From publication PMC4336329 (PLoS ONE, 2015)
# The campaign covered roughly 310,000 compounds. About 14,000 (4.5%) showed an effect of 50% or more. Effects have a minus sign here. The sample holds strong results, similar compounds and a random draw of the others, so the mix is not that of the screen.
# Biological target: human ether-à-go-go-related gene (hERG) potassium channel (human, UniProt Q12809)
# Assay: primary screen, population patch clamp on CHO cells stably expressing hERG; higher = less effect of the substance
# 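Further: peak tail current of the secondary pulse compared with the same well before compound.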
# Sequence of human ether-à-go-go-related gene (hERG) potassium channel (Q12809 whole entry, looked up): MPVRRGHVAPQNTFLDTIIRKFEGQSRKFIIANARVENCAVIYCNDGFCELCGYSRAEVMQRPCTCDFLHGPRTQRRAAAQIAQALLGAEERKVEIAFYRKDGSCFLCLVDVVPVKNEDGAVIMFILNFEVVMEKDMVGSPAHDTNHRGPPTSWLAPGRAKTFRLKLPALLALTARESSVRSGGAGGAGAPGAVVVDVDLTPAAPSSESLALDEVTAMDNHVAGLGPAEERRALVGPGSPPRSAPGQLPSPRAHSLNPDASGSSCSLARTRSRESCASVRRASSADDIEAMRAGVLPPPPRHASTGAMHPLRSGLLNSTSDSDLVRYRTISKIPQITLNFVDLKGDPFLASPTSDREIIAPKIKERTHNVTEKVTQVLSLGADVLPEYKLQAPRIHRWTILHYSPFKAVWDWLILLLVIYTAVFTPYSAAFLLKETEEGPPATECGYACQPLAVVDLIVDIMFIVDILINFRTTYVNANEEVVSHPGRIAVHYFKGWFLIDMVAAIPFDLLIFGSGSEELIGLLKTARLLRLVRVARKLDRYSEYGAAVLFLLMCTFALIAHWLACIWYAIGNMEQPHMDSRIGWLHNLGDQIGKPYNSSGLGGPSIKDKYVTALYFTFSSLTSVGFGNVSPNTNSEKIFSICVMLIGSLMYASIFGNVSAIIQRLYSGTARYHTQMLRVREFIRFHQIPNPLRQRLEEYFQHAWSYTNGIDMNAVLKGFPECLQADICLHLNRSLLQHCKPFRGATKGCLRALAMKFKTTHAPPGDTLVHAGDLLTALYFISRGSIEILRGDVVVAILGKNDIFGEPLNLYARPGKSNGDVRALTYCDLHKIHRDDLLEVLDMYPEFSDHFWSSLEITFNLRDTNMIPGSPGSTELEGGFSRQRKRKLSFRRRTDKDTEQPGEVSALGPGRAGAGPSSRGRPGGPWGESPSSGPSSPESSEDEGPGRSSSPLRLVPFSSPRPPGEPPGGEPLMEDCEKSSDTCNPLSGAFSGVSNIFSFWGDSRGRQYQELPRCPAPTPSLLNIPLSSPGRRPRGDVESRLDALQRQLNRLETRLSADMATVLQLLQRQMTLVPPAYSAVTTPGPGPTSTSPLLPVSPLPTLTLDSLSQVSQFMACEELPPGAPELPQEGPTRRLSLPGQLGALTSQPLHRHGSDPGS
row,SMILES,"hERG current change (%, negative = inhibition) at 10uM"
1,CCOC(=O)C(CCCCCOc1ccc([N+](=O)[O-])cc1)C(=O)OCC,-50.4%
2,Cc1ccc(-c2nnc(CCC(=O)NCC3C4CC5CC(C4)CC3C5)o2)s1 (stereo not drawn),-6.1%
3,C=CCNC(=S)N1CCN(Cc2ccccc2)CC1.O=C(O)C(=O)O,6.48%
4,CCN(CC)C(=O)N1CCc2ccccc21,0.177%
5,COc1ccccc1N1CCN(CC(O)c2ccccc2)CC1 (stereo not drawn),-8.46%
6,O=C(CSc1ccc2nnc(-c3ccccc3)n2n1)NCc1ccco1,-72.2%
7,c1ccc2c(N3CCCCC3)nc(N3CCOCC3)nc2c1,-33.7%
8,CN(CC(=O)NCCCN1CCOCC1)S(=O)(=O)c1ccc(F)cc1,15.4%
9,Cc1ccc(NCc2nnc(SCC(N)=O)n2CC2CCCO2)c(C)c1 (stereo not drawn),8.71%
10,O=C(NNC(=S)Nc1ccc(Cl)c(Cl)c1)c1cccc([N+](=O)[O-])c1,36%
11,CC1Cc2cc(/C(O)=C3/C(=O)C(=O)N(CCCn4ccnc4)C3c3ccc(Br)cc3)ccc2O1 (stereo not drawn),6.07%
12,CCOc1ccc(C(=O)NN2C(=O)C3C4C=CC(O4)C3C2=O)cc1 (stereo not drawn),-14%
13,CSc1ccccc1C(=O)NCCS(=O)(=O)N1CCN(c2ccc(F)cc2)CC1,-67.6%
14,COc1ccc(N2CC(O)(c3ccc(F)cc3)[N+]3=C2CCCC3)cc1.[Br-] (stereo not drawn),-3.37%
15,CCn1c(N2CCN(C(=S)Nc3ccc(OC)cc3)CC2)nc2ccccc21,-68.3%
16,COc1ccccc1NC(=O)CCSc1nnc(-c2ccncc2)o1,-2.96%
17,O=C(CN1C(=O)NC2(CCc3ccccc32)C1=O)c1ccccc1 (stereo not drawn),15.1%
18,COc1cc2c(cc1OC)C(COc1ccc(F)cc1)NCC2 (stereo not drawn),-26.8%
19,Cn1cc(CN2CCCC(C(=O)c3ccc(-c4ccccc4)c(F)c3)C2)cn1 (stereo not drawn),-55.4%
20,CCCOc1ccc(N2C(=O)CC(SC(=NCC)NCC)C2=O)cc1 (stereo not drawn),11.9%
21,CC(=O)NCC(=O)N1CCCC(C(=O)c2ccc(-c3ccccc3)c(F)c2)C1 (stereo not drawn),-25.1%
